Screens: PubChem BioAssay, National Center for Advancing Translational Sciences (NCATS)
SARS PLP yeast: blocks SARS-CoV papain-like protease in a yeast assay. S. cerevisiae expressing SARS-CoV PLpro, growth rescue. Potency, µM (highest dose often 32.9 µM), usual class: activators. actives 0.19% (n = 330,000). AID 485353; calls by dose curve; further: nearly all actives have a fitted effect of over 55% in size
Cycloheximide cs: counter-screen hit for Shiga toxin inhibitors, cycloheximide; AID 2314; actives 12% (n = 300,000); max response, %; cell reporter, cycloheximide protein synthesis inhibition counterscreen; in the data active means max response mostly above about 13%, no sharp cut-off; inactive means mostly below about 14%; further: read at 38.3 µM for the half of the compounds with a filed dose
Pf growth 96h: inhibits malaria parasite growth, 96 h; P. falciparum luciferase reporter growth, 96 h; Potency, µM (top dose mostly 28.7 µM), usual class: inhibitors; actives 6.9% (n = 320,000); AID 504834
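P. falciparum expressing integrated firefly luciferase grown in erythrocytes (2% hematocrit, 0.05% parasitemia final) with compounds for 96 hours at 37 C, 5% CO2. Growth inhibition read as loss of luminescence after adding luciferase detection reagent.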
Shiga inhibitor: blocks Shiga toxin action in Vero cells | inhibition, % at 38.7 µM | actives 9.2% (n = 290,000) | Vero cells, Shiga toxin protein synthesis inhibition reporter; in the data active means inhibition mostly above about 28%, no sharp cut-off; inactive means mostly below about 43%
NS1 inh: inhibitors of influenza NS1 protein function | AID 2326 | Potency, µM (titrated, usually from 46.1 µM) | actives 0.4% (n = 270,000); calls by dose curve; further: actives are rising curves; nearly all actives have a fitted effect of over 50% in size
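Compounds were scored for reversing the slow growth caused by influenza A NS1 in S. cerevisiae, measured by optical density at 600 nm. Assay medium contained 2% galactose at pH 6.0; NS1-free yeast of the same strain were the positive control.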
Pf growth 48h: P. falciparum growth inhibition at 48 hours (one generation). actives 5.9% (n = 310,000). AID 504832. Potency, µM (titrated, usually from 28.7 µM), most hits filed as inhibitors. P. falciparum luciferase growth in erythrocytes, 48 h
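A one-generation exposure of luciferase-tagged malaria parasites in RPMI 1640/Albumax erythrocyte culture, 37 C and 5% CO2. Inhibition is inferred from decreased luminescence after adding detection reagent.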
Of the large screens only hits and unclear results are named; the others gave an inactive call. Shown are actives, neighbours in structure and some others; about 21% of the full set was active somewhere. Unless noted, the call rests on the fitted dose curve; in most records, active means well fitted inhibition curve with a large enough effect; inconclusive means small, poorly fitted or top-dose-only effect, or another doubt; inactive means no such curve, though single readings can be large or run the other way.

COc1cc2c(cc1NS(=O)(=O)N1CCCCC1)oc1ccccc12	none (no result: Pf growth 96h)
CC(C)(C)NC(=O)C(c1ccccn1)N(C(=O)C1CSC(=O)C1)c1cccc(F)c1 (configuration not stated)	none (no result: NS1 inh)
CCOC(=O)N1CCC(NC(=O)C(NC(=O)C2CCC(C)CC2)C(C)CC)CC1 (configuration not stated)	Pf growth 96h inconclusive (no result: Pf growth 48h)
Cc1c(Cc2ccc3c(c2)OCO3)sc(NC(=O)c2ccc3ccccc3c2)c1C(N)=O	none
Nc1nc(CSc2nnc(-c3cccc(F)c3)n2-c2ccccc2)nc(N2CCOCC2)n1	none
CCOC(=O)c1c(C)n(-c2ccc(C)cc2)c2ccc(OCC(O)CN3CCN(C)CC3)cc12 (configuration not stated)	Pf growth 48h 9.28µM (no result: NS1 inh)
CSC1=C(C#N)C(=O)NC(c2ccc(Cl)cc2)S1 (configuration not stated)	none
Cn1nnnc1SCc1nnc(-c2ccc(F)cc2)o1	Cycloheximide cs 21.9, Shiga inhibitor 38.9 (no result: Pf growth 96h)
CCOc1ccc(CCNC(=O)COC(=O)c2ccc[nH]c2=O)cc1OCC	none (no result: Cycloheximide cs, Pf growth 96h, Shiga inhibitor, NS1 inh, Pf growth 48h)
CCCNC(=O)CS(=O)Cc1nc(-c2ccc(OC)cc2)oc1C (configuration not stated)	Pf growth 96h 15µM (no result: Pf growth 48h)
CC1CCCC(C)N1C(=O)CSc1nc(N)cc(N)n1 (configuration not stated)	none
COc1ccccc1N1CCN(C(=O)c2cc(S(=O)(=O)N3CCCCC3)ccc2C)CC1	none (no result: Cycloheximide cs, Pf growth 96h, Shiga inhibitor, NS1 inh, Pf growth 48h)
Nc1nc(CN2CCN(c3ccccn3)CC2)nc(Nc2ccc(Cl)cc2)n1	Pf growth 96h inconclusive, Pf growth 48h inconclusive
CCn1c(SC(C)C(=O)NCC2CCCO2)nc2scc(-c3ccccc3)c2c1=O (configuration not stated)	Pf growth 96h 2.94µM, Pf growth 48h 7.38µM (no result: Cycloheximide cs, Shiga inhibitor, NS1 inh)
COc1ccccc1N/C(=N/c1nc(C)cc(C)n1)NC(C)=O	none
O=C(COc1ccccc1)Nc1ccc(Cl)cn1	Cycloheximide cs 62, Shiga inhibitor 62, Pf growth 48h inconclusive
CCCC(=O)Nc1nnc(C2CCCO2)s1 (configuration not stated)	none
COc1ccc(C2CC(c3cccs3)=NN2C(=O)CSc2nnnn2C)cc1OC (configuration not stated)	Pf growth 96h 11.7µM, Pf growth 48h inconclusive
O=C(O)c1ccc(/C=C(\c2nc3ccccc3[nH]2)c2nc3ccccc3s2)cc1	Cycloheximide cs 30, Shiga inhibitor 40
CCOc1ccc(S(=O)(=O)N/N=C2/CC(c3ccccc3)Oc3ccccc32)cc1 (configuration not stated)	Cycloheximide cs 30, Pf growth 96h inconclusive (no result: Pf growth 48h)
Cc1ccc(CNC(=O)C2CCN(C(=O)Nc3ccccc3)CC2)cc1	none
CCCCNC(=S)NNC(=O)c1ccoc1C	Cycloheximide cs 19
CN1C/C(=C/c2ccsc2)C(=O)/C(=C/c2ccsc2)C1	Cycloheximide cs 63.4, Pf growth 96h inconclusive
O=C(Nc1ccc(N2CCCCC2)cc1)C(Cl)c1ccccc1 (configuration not stated)	Cycloheximide cs 45.7
COC(=O)c1cc(S(=O)(=O)NCCc2ccccc2)c[nH]1	none
O=[N+]([O-])c1cccc(/C=N\N2CCN(c3ccc(Cl)cc3)CC2)c1	Pf growth 96h 8.3µM
COc1ccccc1C/C(N)=N/OC(=O)c1cccs1	Cycloheximide cs 18
CN(CC(=O)NC(=O)NC1CCCCC1)CC(=O)Nc1ccc(Cl)cc1	Pf growth 96h 4.1µM, Pf growth 48h inconclusive (no result: Cycloheximide cs, Shiga inhibitor, NS1 inh)
Cc1nc(NC(=O)CCc2ccccc2)ccc1Br	Cycloheximide cs 32, Shiga inhibitor 137 (no result: Pf growth 96h)
O=C(Nc1cccc(NC(=O)c2cccs2)c1)c1ccc([N+](=O)[O-])o1	Cycloheximide cs 13, Pf growth 96h 3.3µM, Pf growth 48h 12µM
O=C(c1cccs1)n1nc(-c2ccccc2)nc1NCc1ccc(F)cc1	Pf growth 96h inconclusive (no result: Pf growth 48h)
O=C(N/N=C\c1ccc(-c2ccc([N+](=O)[O-])cc2)o1)C1COc2ccccc2O1 (configuration not stated)	none
Cc1cccc(NC(=O)COc2ccc(Br)cc2)n1	Cycloheximide cs 62, Shiga inhibitor 72
COc1ccc(NC(=S)Nc2cc(-c3ccccc3)[nH]n2)cc1Cl	Cycloheximide cs 20, Pf growth 96h inconclusive, Pf growth 48h inconclusive
O=C1OCc2ccc(NC(=O)C3CC3)cc21	none
COc1ccc(NC(=S)N2CCNC(=O)C2CC(=O)Nc2ccc(C)cc2)cc1 (configuration not stated)	SARS PLP yeast inconclusive, Pf growth 96h inconclusive
CCOC(=O)c1c(C)n(C)c2cc(CN(C)C)c(O)c(S(=O)(=O)c3ccccc3)c12	Cycloheximide cs 23, Pf growth 96h inconclusive
O=[N+]([O-])c1ccccc1S(=O)(=O)n1nnc2ccccc21	Pf growth 96h inconclusive
COc1ccc(N2CCN(C(=O)CCCn3nnnc3CN3CCOCC3)C(C)C2)cc1 (configuration not stated)	Pf growth 96h 12µM
CC(=O)Nc1cc(-c2ccccc2)ccc1O	Pf growth 48h inconclusive
C=CCn1c(=S)[nH]c2cc(C(=O)N3CCN(c4ccccc4OC)CC3)ccc2c1=O	Pf growth 96h inconclusive, Pf growth 48h inconclusive (no result: Cycloheximide cs, Shiga inhibitor, NS1 inh)
Cc1ccc(/C=N/NC(=O)CN2CCN(Cc3ccccc3Cl)CC2)o1	none
O=C(O)CC1NC(=O)N(C2CCCCC2)C1=O (configuration not stated)	Pf growth 96h 11.7µM (no result: NS1 inh)
COc1ccccc1-c1c(C)oc2c(CN3CCN(CCO)CC3)c(O)ccc2c1=O	none
CCN(CC)CCn1c(=N)n(CCO)c2ccccc21	Pf growth 96h inconclusive
COC(=O)c1c(NC(=S)Nc2ccc(C(=O)N3CCOCC3)cc2)sc2c1CCC2	none (no result: NS1 inh)
CC(C)COc1ncnc2c1sc1nc3c(cc12)COC(C)(C)C3	Shiga inhibitor 21
CN(C)c1ccc(/C=N/NC(N)=S)cc1[N+](=O)[O-]	none
CC(C)(C)c1ccc(S(=O)(=O)NNC(=O)c2cc3ccccc3[nH]2)cc1	Cycloheximide cs 27.3, Shiga inhibitor 53.5, NS1 inh inconclusive
COc1ccc(C(=O)NC(=S)NCc2ccc(-c3nc4ccccc4o3)cc2)cc1OC	none (no result: Pf growth 96h)
C=CCN1C(=O)CSc2ccc(C(=O)NC(C)c3ccccc3)cc21 (configuration not stated)	Pf growth 96h 9.3µM
COC(=O)c1ccc(OC(=O)c2ccc(OCc3c(C)noc3C)c(OC)c2)cc1	Pf growth 96h 10µM
COc1ccc(/C=C2/C(=O)C(C)(C(C)C)CCC2C)cc1 (configuration not stated)	none
CCOC(=O)c1ccc(NC(=O)COc2ccc(S(=O)(=O)NC(C)(C)C)cc2)cc1	Pf growth 48h inconclusive
